High-throughput results deposited in PubChem BioAssay by several laboratories.
EBV LMP1 NFkB: Epstein-Barr LMP1 NF-kappaB reporter inhibition; LMP1-induced NF-kappaB luciferase reporter cells, luminescence; 350,000 compounds, 0.69% hits; inhibition, % at 12.5 µM; in the data active = inhibition above about 41%; inconclusive = no clear call, values can overlap the other calls
TROY signal inh: blocks TROY-dependent signaling in reporter cells; inhibition, % at 10 µM; Q293 LMP1-TROYcd NF-kB luciferase reporter, 4 h; 360,000 compounds, 0.98% hits;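 active = compounds whose plate-normalised and pattern-corrected inhibition of the luciferase reporter signal at the single screening dose is 50% or more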
Shn3 3UTR inh: inhibitors of Schnurri-3 3'UTR reporter in osteoblasts; Clone20 osteoblast Shn3 3'UTR firefly luciferase, 24 h; 360,000 compounds, 0.52% hits; inhibition, % at 12.5 µM; AID 588674;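 active = mean inhibition of at least 75% with every replicate also reaching 75%; inconclusive = mean inhibition at least 75% but some replicate below; inactive = mean inhibition below 75%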
TWEAK-Fn14 inh: TWEAK-Fn14 signaling inhibition; TWEAK-stimulated Fn14 reporter cells, luciferase luminescence, 8 h; AID 1159606; inhibition, % at 10 µM; 360,000 compounds, 2% hits; in the data active = inhibition above about 50%
Peg3 prom inh: reduces Peg3 promoter-driven luciferase expression in HeLa; 360,000 compounds, 1.7% hits; inhibition, % at 20 µM; HeLa PEG-Prom luciferase reporter, luminescence, overnight; AID 588405;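 active = inhibition of at least 50% at 20 µM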
TRPM1 prom inh: inhibitors of MITF-driven TRPM1 promoter in melanoma cells; SK-MEL-5 TRPM1 promoter luciferase, 24 h; inhibition, % at 12.5 µM; 330,000 compounds, 0.83% hits; AID 488899;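 active = mean inhibition across replicates of 60% or more, whatever share of single replicates reaches that level; inconclusive = some that reach 60%, reason not given; inactive = mean inhibition across replicates below 60%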
Each line names hits and unclear results; the compound was inactive in the other large screens. Shown are actives, neighbours in structure and some others; about 4.1% of the full set was active somewhere.

CCCc1cc(=O)n2[nH]c(C)c(-c3ccccc3)c2n1	none
CCCCn1c(CCl)nc2cc(S(=O)(=O)N3CCOCC3)ccc21	Peg3 prom inh 58
Cc1nn(-c2ccccc2)c(Cl)c1/C=N/NC(=O)c1ccn[nH]1	TWEAK-Fn14 inh 50 (no result: EBV LMP1 NFkB)
Cc1cccc(NC(=O)/C(=C\c2ccc([N+](=O)[O-])o2)NC(=O)c2ccc(Cl)cc2)c1	Peg3 prom inh 56
O=C(NC(Cc1ccccc1)C(=O)O)/C(=C/c1cccc([N+](=O)[O-])c1)NC(=O)c1cccc(Br)c1 (stereo not drawn)	none
COc1ccc(Cc2nc3ccc(C(=O)N4CCCCC4CO)cc3o2)cc1OC (stereo not drawn)	none (no result: TRPM1 prom inh)
O=C(NCCc1csc(-c2cccnc2)n1)c1cccc2ccccc12	EBV LMP1 NFkB 89
CCc1nc2ccc(C(=O)NCc3ccc4c(c3)OCO4)cn2c1N(C)CCC(C)C	none (no result: EBV LMP1 NFkB, TRPM1 prom inh)
COCCN(C(=O)c1ccccc1OC1CCN(S(C)(=O)=O)CC1)C(C)C	none
COc1ccc(C(=O)Nn2c(SCC(=O)NC3CCCCC3)nc3ccccc3c2=O)cc1	EBV LMP1 NFkB 55, TROY signal inh 78, TWEAK-Fn14 inh 92
Cc1ccc(-n2cc(C(=O)c3ccc(F)cc3)nn2)cc1Cl	TWEAK-Fn14 inh 53
Cc1c(C(=O)Nc2ccc(S(=O)(=O)N3CCOCC3)cc2)cccc1[N+](=O)[O-]	none
CCOC(=O)c1ccccc1NC(=O)C1CCN(c2ncnc3sc(C)c(C)c23)CC1	none
CN(CC(=O)NCC1CCCO1)S(=O)(=O)c1ccc(Br)cc1 (stereo not drawn)	none
COc1ccc2oc(=O)c(/C(C)=N/Nc3nc(-c4cc(C)ccc4C)cs3)cc2c1	none
COc1ccc(OCCN2CCN(C(=O)c3ccc(OC)cc3)CC2)cc1	none
CCOC(=O)c1csc(Nc2nc3ccc(F)cc3s2)n1	TWEAK-Fn14 inh 105
O=c1[nH]nc(Sc2ncnc3sccc23)n1CCc1ccccc1	TWEAK-Fn14 inh 57
O=C(O)CCCCCN1C(=O)/C(=C/c2cn(-c3ccccc3)nc2-c2cccs2)SC1=S	none
COCCCn1c(C(=O)Nc2ccc3c(c2)OCO3)cc2c(=O)n3cccc(C)c3nc21	Peg3 prom inh 60 (no result: TRPM1 prom inh)
Nc1cc2nsnc2cc1Br	TRPM1 prom inh 70.1
CCC(=O)c1ccc(N2CCN(C(=O)COc3ccc(F)cc3)CC2)c(F)c1	TWEAK-Fn14 inh 81 (no result: TROY signal inh)
O=C1OCCC1Sc1nnc(-c2ccccc2)o1 (stereo not drawn)	none
COc1ccc(N(Cc2cc(=O)[nH]c3ccccc23)C(=O)CCl)cc1	Peg3 prom inh 80.3, TRPM1 prom inh 85.3
Cc1ccc([N+](=O)[O-])cc1N/C=C/C(=O)c1ccco1	none
O=C(Oc1c(-c2ccccc2)c(=O)n2c3c(cccc13)CC2)c1ccc(Cl)cc1	TROY signal inh 53
Cc1noc(COc2ccccc2OCC(N)=O)n1	none (no result: EBV LMP1 NFkB, TRPM1 prom inh)
Cc1ccc(Cc2cnc(N3C(=N)SC(C)C3=O)s2)cc1 (stereo not drawn)	none
c1ccc2c(-c3ccncc3)c[nH]c2c1	EBV LMP1 NFkB 76.6
CC1(C)CC(N=c2cc(-c3ccccc3)oc3ccc(Cl)cc23)CC(C)(C)N1	Peg3 prom inh 108
C=CCn1c(C)cc(C(=O)CSc2nc3ccccc3c(=O)[nH]2)c1C	none
S=C(Nc1cc(Cl)cc(Cl)c1)N1CCN(c2ccccn2)CC1	none
CC(=O)Nc1ccc(NC(=O)C(C)OC(=O)CCC2CCCC2)cc1 (stereo not drawn)	none
O=C(Nc1cccc(S(=O)(=O)NCc2ccco2)c1)c1cc(-c2ccccc2)nc2ccccc12	Peg3 prom inh 62
CCc1c(C2(O)CCCCC2)[nH]c2cc(C(F)(F)F)ccc12	TROY signal inh 51, Peg3 prom inh 67
O=C(CN(c1ccc(Cl)cc1)S(=O)(=O)c1ccc(Cl)c([N+](=O)[O-])c1)NCCc1ccc(F)cc1	Peg3 prom inh 95, TRPM1 prom inh 70
Cc1ccc(-c2ccc(=O)n(CC(=O)NCCN3CCCCC3C)n2)cc1 (stereo not drawn)	none
COc1cccc(C2/C(=C(/O)c3ccc4c(c3)CC(C)O4)C(=O)C(=O)N2CC2CCCO2)c1 (stereo not drawn)	none
C[C@H](CO)N1C[C@H](C)[C@@H](CN(C)C(=O)C2CC2)OCc2cnnn2CCCC1=O	none (no result: TRPM1 prom inh)
CC(=O)c1c(C)[nH]c(C(=O)Nc2ccc(N3CCCCCC3)cc2)c1C	TWEAK-Fn14 inh 72.3 (no result: TRPM1 prom inh)
CC(=O)Nc1cc2nn(-c3ccccc3)nc2cc1C	none
Cc1cc(Cl)n2c(nc3cc(F)c(F)cc32)c1C#N	Shn3 3UTR inh 96, TWEAK-Fn14 inh 69, Peg3 prom inh 110, TRPM1 prom inh 98
Cc1cnc(C(=O)OC(C)C(=O)Nc2ccccc2-c2ccccc2)cn1 (stereo not drawn)	none
Cc1ccc(S(=O)(=O)N(C)C)cc1NC(=O)C1CCCN(C(=O)c2ccc(Cl)cc2)C1 (stereo not drawn)	none
O=C(C1CCC(Cn2c(=S)[nH]c3ccccc3c2=O)CC1)N1CCN(c2ccccc2)CC1 (stereo not drawn)	none
CCSc1ccc2c(c1)N(CCCN1CCN(C)CC1)c1ccccc1S2	Peg3 prom inh 57
NS(=O)(=O)c1ccc(CCNC(=O)c2ccc(C#CC3(O)CCCCC3)cc2)cc1	TROY signal inh 56, Peg3 prom inh 87
C=C(C)[C@@H]1CCC2(C(=O)O)CC[C@]3(C)[C@H](CC[C@@H]4[C@@]5(C)CCC(=O)C(C)(C)[C@@H]5CC[C@]43C)[C@@H]12 (stereo partly drawn)	EBV LMP1 NFkB 48.5, TWEAK-Fn14 inh 51.4
CCCN1C/C(=C/c2ccc3c(c2)OCO3)C(=O)/C(=C/c2ccc3c(c2)OCO3)C1	Peg3 prom inh 107, TRPM1 prom inh 84
COc1ccccc1CCNC(=O)c1cc(-c2ccccn2)nc2ccccc12	Peg3 prom inh 51.0
CC(C)C1CC(CCNCc2ccc(N(C)C)cc2)(c2ccccc2)CCO1 (stereo not drawn)	Peg3 prom inh 59, TRPM1 prom inh 73
CN(CC(=O)Nc1cccc(F)c1)C(=O)c1ccc(COc2ccccc2)o1	none
CCc1nnc(NC(=O)C2CCN(c3ncnc4sc(C)c(C)c34)CC2)s1	none
CC(C)N1C(=O)/C(=C\c2nc3ccccc3c(=O)[nH]2)c2ccccc21	TWEAK-Fn14 inh 68, Peg3 prom inh 61
CC(=O)C1=C(O)C(=O)N(CCC(=O)O)C1c1ccccc1Cl (stereo not drawn)	TWEAK-Fn14 inh 59
Cc1nn2c(=O)[nH]cnc2c1Cl	none (no result: TRPM1 prom inh)
CN1CCCC(CN2c3ccccc3Sc3ccccc32)C1 (stereo not drawn)	none
CSCCC(NS(=O)(=O)c1ccc(Cl)cc1)C(=O)OCC(=O)c1c(C)[nH]c2ccccc12 (stereo not drawn)	TROY signal inh 82, TWEAK-Fn14 inh 62
NC(Cc1ccc(C(F)(F)F)cc1)c1csc(Nc2ccc(C(=O)c3ccccc3)cc2)n1 (stereo not drawn)	Peg3 prom inh 97 (no result: EBV LMP1 NFkB, TRPM1 prom inh)
CC(C)(C)c1ccc(Oc2ccc(NC(=O)C3CC=CCC3C(=O)O)cc2)cc1 (stereo not drawn)	TROY signal inh 76
O=C(NCc1ccccc1Br)c1ccc2c(c1)OCCO2	none
COc1ccc(C2=NS(=O)(=O)N(C)C(C(=O)NCc3ccc(F)cc3)=C2)cc1OC	none
